In the library only some 17% were active in any assay of this set; here they are far more common.
HepG2 viability = qHTS for Inhibitors of TGF-b: Cytotox Counterscreen; HepG2 CAGA-GFP viability, ATP luminescence, 18 h; AID 588856, 2011; Potency, µM (doses to about 46.1 µM), without a hit: top-dose activity change, negative = cytotoxicity, usual class: cytotoxic; 0.76% of 410,000 active
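HepG2 CAGA-GFP cells (1000/well, DMEM with 1% FBS) received compound, then TGF-beta at 500 pg/mL final, and were incubated 18 hours at 37 degrees C. Viability was read by CellTiter-Glo luminescence. Media-only wells were set as complete cell-killing and DMSO as no toxicity.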
HT1080 IDH1KD tx = qHTS for induction of synthetic lethality in tumor cells producing 2HG: qHTS for the HT-1080-IDH1KD cell line. HT-1080 IDH1 knockdown viability, ATP luminescence, 48 h. Potency, µM (titrated, usually from 46.1 µM), without a hit: at the highest dose activity, negative = toxicity, most hits filed as cytotoxic. 2% of 360,000 active. AID 686971, 2013;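 also: 0% = DMSO wells and -100% = cell-free medium wells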
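IDH1KD HT-1080 cells, 750/well, RPMI + 5% FBS; compound pinned after 2 h settling; 48 h, 37 °C; CellTiter-Glo luminescence; % activity normalised to DMSO and no-cell wells; curves fitted, classed by r2 and efficacy.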
DT40 TDP1 CPT = qHTS for Inhibitors of human tyrosyl-DNA phosphodiesterase 1 (TDP1): qHTS in cells in presence of CPT; chicken DT40 Tdp1-/-;hTDP1 cells + 20 nM CPT, ATP luminescence, 48 h; Potency, µM (doses to about 46.2 µM), for the others: at the highest dose activity change, negative = growth inhibition, hits mostly inhibitors; 12% of 420,000 active; AID 686979, 2013; also: % is scaled to controls: 0 for no effect and ±100 for the full control effect; nearly all actives have a fitted effect of over 55% in size
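Cell growth measured by CellTiter-Glo luminescence after a minimum 48 h, 37 C compound exposure with 20 nM CPT in Tdp1-knockout DT40 cells stably expressing hTDP1, seeded 400/well; qHTS titration format.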
TGFb inhibitor = qHTS for Inhibitors of TGF-b. 1.2% of 410,000 active. Potency, µM (top dose mostly 46.1 µM), inactives show top-dose activity, negative = inhibition, actives largely listed as inhibitors. HepG2 CAGA-GFP TGF-b/SMAD3 reporter, GFP fluorescence, 18 h; TGF-beta stimulated, 500 pg/mL final. AID 588855, 2011; also: % is scaled to controls: 0 for no effect and ±100 for the full control effect; nearly all actives have a fitted effect of over 65% in size
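Smad-responsive CAGA-GFP expression was quantified in HEPG2 cells exposed to compounds and 500 pg/mL final TGF-beta for 18 h at 37 degrees C; unstimulated wells defined full inhibition.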
HT1080NT lethal = qHTS for induction of synthetic lethality in tumor cells producing 2HG: qHTS for the HT-1080-NT fibrosarcoma cell line. HT-1080-NT fibrosarcoma viability, CellTiter-Glo ATP luminescence, 48 h. Potency, µM (top dose mostly 46.1 µM), for inactives: at the highest dose activity, negative = less viability, hits mostly cytotoxic. 1.6% of 360,000 active. AID 686970, 2013;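 also: NT is the 2HG producing partner of a matched IDH1 knockdown line; 0% = DMSO-treated cells and -100% = media-only wells without cells; nearly all actives have a fitted effect of over 55% in size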
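Toxicity toward the 2HG-producing NT line was scored as %Activity, normalised to DMSO and no-cell wells, from CellTiter-Glo luminescence after 48 hours' treatment.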
TDP1 cell noCPT = qHTS for Inhibitors of human tyrosyl-DNA phosphodiesterase 1 (TDP1): qHTS in cells in absence of CPT. 15% of 420,000 active. DT40 Tdp1-/- hTDP1 cells, no CPT, ATP luminescence, 48 h. Potency, µM (titrated, usually from 46.2 µM), for inactives: top-dose activity change, negative = growth inhibition, usual class: inhibitors; also: % is scaled to controls: 0 for no effect and ±100 for the full control effect; nearly all actives have a fitted effect of over 55% in size
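Readout: luminescence from CellTiter-Glo after 30 min in the dark at RT. Cells: DT40 Tdp1-/- with stable hTDP1, 400/well. Exposure: compounds alone, ≥48 hr, 37 °C.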
* = called active by the depositor; ? = inconclusive; · = not tested or not shown; [ ] = remark or other dose. Calls follow the shape of the dose curve; as a rule, active = well fitted curve in the direction sought with a large enough effect; inconclusive = small, poorly fitted or top-dose-only effect, or another doubt; inactive = no such curve, though single readings can be large; an effect the other way counts as inactive or inconclusive. Potency is read from the fitted curve at half-maximal effect.

SMILES	HepG2 viability	HT1080 IDH1KD tx	DT40 TDP1 CPT	TGFb inhibitor	HT1080NT lethal	TDP1 cell noCPT
CCOC(=O)c1ccc(-n2c(C)nc3c(cnn3-c3ccccc3Cl)c2=O)cc1	-1%	3%	-21%	-1%	17%	-24%
COc1cc2nc(N3CCOCC3)nc(NC3CCN(Cc4ccccc4)CC3)c2cc1OC	·	?	16µM*	·	?	11µM*
Cn1nnc2c(N3CCCCC3)ncnc21	-16%	21%	?	38%	17%	?
CC1(C)C(O)CC[C@]2(C)C1CC[C@@]1(C)C2C(=O)C=C2[C@@H]3C[C@@](C)(C(=O)O)CC[C@@]3(C)CCC21C (stereo partly specified)	·	·	14%	·	·	-4%
COc1ccc(CNC(=O)COC(=O)Cc2ccc(Cl)cc2Cl)cc1	-5%	-1%	-7%	-13%	-8%	?
COc1ccc(CC(=O)N2CCN(c3ccccc3OC)CC2)cc1OC	-24%	2%	0%	0%	-7%	-17%
O=C(Nc1nc2ccccc2s1)C1c2ccccc2Oc2ccccc21	-32%	-28%	5.8µM*	?	-24%	16µM*
Fc1ccc2c(c1)C(c1ccc(N3CCOCC3)cc1)=NNC(c1cccs1)=N2	-7%	-29%	?	-3%	-21%	23µM*
Cc1ccc(S(=O)(=O)c2nc(-c3ccc(F)cc3)oc2SCC(=O)NC2CCCCC2)cc1	-15%	·	-2%	2%	·	?
Cc1cc(C)n2nc(C(=O)OCC(=O)Nc3cc(S(=O)(=O)N4CCOCC4)ccc3Cl)nc2n1	-24%	-3%	6%	0%	-3%	-1%
COc1ccccc1N1CCN(C(=O)CN2C(=O)c3cccc4cccc(c34)C2=O)CC1	-22%	9%	26µM*	-5%	3%	?
COCCN(C(=O)C1CCCO1)c1c(N)n(CC(C)C)c(=O)[nH]c1=O (stereo unspecified)	5%	1%	-1%	2%	6%	23%
CNC(=O)C[C@@H]1CC[C@@H]2[C@H](COC[C@H](O)CN2S(=O)(=O)c2ccccc2Cl)O1	·	15%	-3%	·	14%	-5%
CC(C)Oc1cc(NC(=O)CS(=O)CC(=O)Nc2cccc(C(F)(F)F)c2)c(Cl)cc1Cl (stereo unspecified)	-114%	?	21µM*	11µM*	?	16µM*
CC(C)C[C@H](NC(=O)c1nc[nH]c1C(=O)NC(c1ccccc1)c1ccccc1)C(=O)OCc1ccccc1	-18%	-28%	?	?	-24%	?
c1ccc(CN2CCN(CCOCCOc3cccc4ccccc34)CC2)cc1	-17%	?	-9%	-5%	16µM*	?
CCN(CC)CC(O)COCCC12CC3CC(CC(C3)C1)C2 (stereo unspecified)	-6%	?	?	-4%	?	?
Cc1ccc(-c2noc(CN(C(=O)C(c3ccccc3)c3ccccc3)C(C)C)n2)cc1	6%	-17%	18µM*	0%	0%	15µM*
Cc1ccc(NC(=O)Cn2c(=O)c3cccn3c3ccccc32)c(Cl)c1	-15%	21%	?	5%	4%	-11%
C=CCn1c(Sc2ncc([N+](=O)[O-])s2)n[nH]c1=O	-105%	5.2µM*	0.41µM*	3.5µM*	5.8µM*	0.92µM*
O=C(N/N=C/c1ccc(F)cc1)c1cc(-c2ccco2)nc2ccccc12	-18%	16µM*	12µM*	?	?	13µM*
O=C(Nc1ccc2c(c1)OCCO2)C1c2ccccc2OCC(=O)N1CCCN1CCOCC1 (stereo unspecified)	·	14%	-8%	·	14%	-16%
COc1ccccc1-c1noc(CCCC(=O)Nc2cccc(C(F)(F)F)c2)n1	-15%	·	?	13µM*	·	18µM*
CC(O)CN=c1cc(-c2ccccc2)oc2ccc(Cl)cc12 (stereo unspecified)	-49%	?	?	?	?	16µM*
Cc1ccc(C)c(C(=O)CSc2nc3cc(C(=O)NC4CCCC4)ccc3c(=O)n2CC2CCCO2)c1 (stereo unspecified)	-4%	·	18µM*	1%	·	8.2µM*
SMILES	HepG2 viability	HT1080 IDH1KD tx	DT40 TDP1 CPT	TGFb inhibitor	HT1080NT lethal	TDP1 cell noCPT
COc1ccc(-c2cn3cc(C)ccc3n2)cc1F	16µM*	-2%	?	?	-9%	?
COc1ccc(C(=O)N2CCC3(CCCN(C(=O)NC(C)C)C3)CC2)cc1	·	·	4%	·	·	-2%
COc1cc(OC)nc(C(NC(=O)C2CCN(Cc3ccc(Oc4ccccc4)cc3)CC2)c2ccc(F)cc2)n1 (stereo unspecified)	-35%	29%	26µM*	-2%	28%	?
COc1ccc(-c2ccc(N(C)C)cc2)cc1C1C2C=CCC(C)C2C(=O)N1Cc1ccccc1 (stereo unspecified)	11%	·	·	-2%	·	·
CCCCc1nnc(NC(=O)CN2C(=O)NC3(CCCCC3)C2=O)s1	-9%	-8%	-8%	0%	-3%	1%
Cc1cc(C(=O)CSc2nnc(N)s2)c(C)n1CCc1ccc(Cl)cc1	-28%	0%	9.2µM*	-13%	8%	?
CN1CCc2c(sc(NC(=O)CSc3ccc(F)cc3)c2-c2nc3ccccc3s2)C1	-30%	·	?	197%	·	16µM*
Cc1ccccc1Nc1c(-c2cccc(Cl)c2)nc2ncccn12	-10%	·	?	-10%	·	?
COC(=O)c1ccc(NC(=O)Cn2ccn3nc(-c4ccc(OC)cc4)cc3c2=O)cc1	-2%	·	-3%	0%	·	-1%
Cc1ccc(CN(C(=O)c2ccc(C(C)(C)C)cc2)c2ccccn2)o1	-41%	·	?	?	·	?
Cc1c(C(=O)N2CCCc3ccccc32)oc2ccc(S(=O)(=O)N3CCOCC3)cc12	-45%	?	14µM*	22%	?	11µM*
CCN(CC)S(=O)(=O)c1ccc(/C=C/C(=O)OCC(=O)NCc2cccs2)cc1	-6%	-14%	21µM*	7%	-4%	?
CCc1nc2c(OCc3ccc(C(=O)N(C)C)cc3)cccn2c1N(C)C(=O)c1ccc(C)cc1	2%	4%	1%	15%	-5%	-23%

High-throughput results: PubChem, National Center for Advancing Translational Sciences (NCATS)
